Screening results from PubChem BioAssay.
Tcruzi prolif = blocks T. cruzi growth in NIH3T3 culture. T. cruzi beta-gal in NIH3T3, GalScreen luminescence, 90 h. inhibition, % at 8.34 µM. 77,000 tested, 5.9% active. AID 624255;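 active = mean inhibition above about 93%, with at least 55% of replicates each passing it, limit read from the data, passing the limit was not always enough; inconclusive = only one of those two conditions holds; inactive = neither condition holds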
C diff growth = blocks growth of Clostridium difficile; growth activity, negative = inhibition, % at 16 µg/mL (by protocol); 86,000 tested, 0.25% active; Clostridium difficile clinical isolate growth, OD600, 24 h; hits give low values;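 active = mean growth activity at or below -80% and every replicate also at or below -80%; inconclusive = mean at or below -80% but some replicate above -80%; inactive = mean growth activity above -80%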;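 also: 0% = DMSO wells and -100% = levofloxacin 16 µg/mL wells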
Pf Dd2 inh = blocks growth of Plasmodium falciparum Dd2 parasites; P. falciparum Dd2 growth, SYBR Green, 72 h; hits give low values; activity change, % at 10 µM; 94,000 tested, 2.3% active; in the data active = activity change below about -80%; inconclusive = no clear call, values can overlap the other calls
* hit, by the source's call; ? = inconclusive; / = no result given; ! = repeats disagree. Compounds with a hit are over-represented: about 6.7% of the library has one in this group of screens.

SMILES	Tcruzi prolif	C diff growth	Pf Dd2 inh
C[C@@H]1CN([C@H](C)CO)C(=O)Cc2cc(NC(=O)C3CCCCC3)ccc2O[C@H]1CN(C)Cc1ccc(C(F)(F)F)cc1	82	80	4
Cc1noc(C)c1S(=O)(=O)N(C)C[C@H]1OCCCC[C@H](C)Oc2ccc(NC(=O)Nc3cccc4ccccc34)cc2C(=O)N([C@H](C)CO)C[C@H]1C	/	0	-92*
C[C@@H]1CN([C@H](C)CO)S(=O)(=O)c2ccc(C3=CCCCC3)cc2O[C@@H]1CN(C)C(=O)Cc1ccncc1	94	-1	-69
COc1ccc2c3c(n(C)c2c1)[C@@H](CO)NCC31CN(Cc2ccc(Cl)cc2)C1	/	53	-57
CCC(=O)N[C@H]1C=C[C@@H](CC(=O)NCCN2CCCCC2)O[C@@H]1CO	-42	-6	11
Cc1noc(C)c1S(=O)(=O)N(C)C[C@H]1OCCCC[C@@H](C)Oc2ccc(NC(=O)Nc3ccc(F)cc3)cc2C(=O)N([C@@H](C)CO)C[C@@H]1C	94	-10	-83*
Cc1ccc(S(=O)(=O)N(C)C[C@@H]2Oc3ccc(NC(=O)NC4CCCCC4)cc3C(=O)N([C@H](C)CO)C[C@@H]2C)cc1	-20	-10	-27
COc1ccc(CN2CC3(C2)CN(Cc2ccc4c(c2)OCO4)[C@H](CO)c2[nH]c4cc(OC)ccc4c23)cc1	/	0	-87*
Cc1noc(C)c1NC(=O)Nc1ccc2c(c1)C(=O)N([C@H](C)CO)C[C@H](C)[C@@H](CN(C)C(=O)Nc1ccc(C(F)(F)F)cc1)OCCCC[C@H](C)O2	70	0	-77
Cc1ccc(S(=O)(=O)N(C)C[C@H]2Oc3ccc(NC(=O)CCCN(C)C)cc3CC(=O)N([C@H](C)CO)C[C@H]2C)cc1	10	15	18
C[C@@H]1CCCCO[C@H](CN(C)CC2CCCCC2)[C@H](C)CN([C@@H](C)CO)C(=O)c2cc(NC(=O)Nc3ccccc3)ccc2O1	92	0	-67
COc1ccc(S(=O)(=O)Nc2ccc3c(c2)C(=O)N([C@@H](C)CO)C[C@@H](C)[C@H](CN(C)C(=O)Nc2cccc4ccccc24)OCCCC[C@H](C)O3)cc1	61	-7	-71
O=C(C[C@@H]1CC[C@H](NC(=O)C2CCOCC2)[C@H](CO)O1)NCC1CC1	/	-1	14
Fc1cccc(-c2ccc(C3[C@@H]4CN(Cc5cncnc5)C[C@H]3N4)cc2)c1 (stereo partly specified)	/	3	-86*!
C[C@H](CO)N1C[C@H](C)[C@@H](CN(C)C(=O)C2CCCCC2)Oc2ncc(C#CC3CCCC3)cc2C1=O	71	-8	-45
COc1ccc(NC(=O)N2CCCCN3[C@@H](CO)[C@@H](c4ccc(C#Cc5ccccc5)cc4)[C@@H]3C2)cc1	70	-97*	-37
C[C@@H]1CCCCO[C@@H](CN(C)CC2CCCCC2)[C@H](C)CN([C@@H](C)CO)C(=O)c2cc(NC(=O)Nc3cccc4ccccc34)ccc2O1	117	2	-79
C[C@@H]1CN([C@H](C)CO)C(=O)c2c(c3ccccc3n2C)-c2ccccc2CO[C@@H]1CN(C)Cc1cccc(O)c1	/	-6	-88*
CCCNC(=O)Nc1ccc2c(c1)C(=O)N(C)C[C@H](OC)[C@@H](C)CN(C(=O)C1CCOCC1)[C@@H](C)CO2	-2	/	-77
C[C@H](CO)N1C[C@H](C)[C@H](CN(C)C(=O)c2cc(Cl)cc(Cl)c2)OCc2ccccc2-c2c(n(C)c3ccccc23)C1=O	/	1	-87*
C[C@@H]1CCCCO[C@@H](CN(C)Cc2ccncc2)[C@@H](C)CN([C@H](C)CO)C(=O)c2cc(NC(=O)CCC(F)(F)F)ccc2O1	-26	-1	8
O=C(C[C@H]1CC[C@H]2[C@@H](COC[C@H](O)CN2C(=O)Nc2cc(Cl)cc(Cl)c2)O1)N1CCOCC1	17	-96*!	/
C[C@@H]1CN([C@H](C)CO)S(=O)(=O)c2ccc(C#Cc3ccncc3)cc2O[C@@H]1CN(C)C(=O)C1CCC1	-70	4	-19
O=C(C[C@H]1CC[C@@H]2[C@H](COC[C@H](O)CN2Cc2cocn2)O1)NCc1cccc(F)c1	-85	0	/
C[C@H]1CCCCO[C@@H](CN(C)C(=O)Nc2ccc(C(F)(F)F)cc2)[C@@H](C)CN([C@@H](C)CO)C(=O)c2cc(NC(=O)Nc3cccc4ccccc34)ccc2O1	90	-18	-1
SMILES	Tcruzi prolif	C diff growth	Pf Dd2 inh
CO[C@@H]1CN(C)C(=O)c2ccc(NC(=O)c3ccc(-c4ccccc4)cc3)cc2OC[C@@H](C)NC[C@H]1C	/	42	-87*
COc1ccc2c3c(n(C)c2c1)[C@@H](CO)N(C(=O)Nc1cccc(F)c1)CC31CN(Cc2nccs2)C1	/	-10	-85*
CCCNC(=O)[C@@H]1[C@@H](CO)[C@@H]2Cn3c(ccc(-c4ccccc4F)c3=O)[C@H]1N2CCC	11	0	5
C[C@@H]1CN([C@@H](C)CO)C(=O)c2cc(NC(=O)C3CC3)ccc2O[C@H]1CN(C)CC1CCCCC1	31	/	-89*
CCC(=O)N1CCCCN2[C@@H](CO)[C@H](c3ccc(C#Cc4cccnc4)cc3)[C@@H]2C1	77	4	0
O=C(Nc1ccc(C(F)(F)F)cc1)N1C[C@@H]2N[C@H](C1)C2c1ccc(/C=C/c2ccccc2)cc1 (stereo partly specified)	/	-100*	-90*!
C[C@H]1CN([C@@H](C)CO)S(=O)(=O)c2ccc(-c3ccncc3)cc2O[C@H]1CN(C)Cc1ccc(Oc2ccccc2)cc1	124	31	-73
O=C(CN1CCOCC1)N[C@@H]1CC[C@H](CCNC(=O)C2CCC2)O[C@H]1CO	0	/	9
COc1ccccc1NC(=O)N(C)C[C@@H]1OCc2ccccc2-c2c(n(C)c3ccccc23)C(=O)N([C@H](C)CO)C[C@H]1C	76	/	-39
CN1C(=O)c2cc(NC(=O)c3cnccn3)ccc2OC[C@H]2O[C@H](CC(=O)O)CC[C@H]21	11	6	-2
COc1ccc(CN(C)C[C@H]2Oc3ccc(NC(=O)Nc4c(C)noc4C)cc3CC(=O)N([C@H](C)CO)C[C@@H]2C)cc1	/	1	42
CN1C(=O)c2cc(NC(=O)c3ccccc3Cl)ccc2OC[C@H]2O[C@H](CC(=O)O)CC[C@@H]21	-13	3	14
COc1ccc2c3c([nH]c2c1)[C@H](CO)N(Cc1cc(F)ccc1F)CC31CCN(C)CC1	/	/	26
C[C@H](NC(=O)[C@H]1[C@H](CO)[C@H]2Cn3c(ccc(C4=CCCC4)c3=O)[C@H]2N1C)c1ccccc1	33	3	5
COCC(=O)N1CCC2(CC1)CN(Cc1cccc(OC)c1)[C@@H](CO)c1[nH]c3cc(OC)ccc3c12	/	3	-92*
C[C@@H]1CN([C@H](C)CO)C(=O)c2cccc(NS(=O)(=O)c3ccccc3)c2O[C@H]1CN(C)Cc1ccc(Oc2ccccc2)cc1	50	15	-86*
CC(=O)N1Cc2cc(C(=O)NCc3cccc(F)c3)nc(-c3cccc(C4=CCCC4)c3)c2[C@@H]1CCO	/	12	-40
